The source of these data is PubChem BioAssay (NCATS).

The structures appear in SMILES notation. Unmarked numbers belong to inactive results. Results filed as inconclusive are left out. Active and inactive are the calls of the source. Unless noted, calls follow the shape of the dose curve; as a rule, active = well fitted curve in either direction with a large enough effect (not every such curve was filed as active); inconclusive = small, poorly fitted or top-dose-only effect, or another doubt; inactive = flat fitted curve, though single readings scatter. Bounds are passed on as bounds.

The nature of test [1]: AP1 Signaling Pathway (AID 357). Also: % is scaled to controls: 0 for no effect and ±100 for the full control effect. The note with it: ME-180 AP-1-bla reporter, EGF-induced, beta-lactamase ratio, 5 h; at 17.2 µM (top of the series) unless noted. The procedure, abridged: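 Cells are seeded overnight, exposed to compound titrations and an EC50 level of EGF for 5 hours at 37 °C, then loaded with CCF4 dye for 2.5 hours. Beta-lactamase activity under the AP-1 element is read as a blue/green ratio.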

A short description of test [2]: NFAT Signaling Pathway (AID 444).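 Also: carbachol stimulus at about its EC50 of 1 µM final; % is scaled to controls: 0 for no effect and ±100 for the full control effect.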 The note with it: Jurkat NFAT-bla M1, carbachol, beta-lactamase ratio, 5 h; at 17.2 µM (top of the series) unless noted. The procedure, abridged: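 Jurkat cells with NFAT-driven β-lactamase reporter and co-expressed M1 receptor, stimulated with carbachol (final 1 uM, ~EC50), compound titration, 5 h at 37 °C. CCF4 loaded 1 h at RT; 460/530 nm ratio gave %activity and AC50.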

Test [3] can be described thus: Stat Signaling Pathway (AID 446).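 Also: ME-180 cervical cancer cells given 40 pM IL-6 alongside compound; SIE-controlled beta-lactamase reporter measured as 460/530 nm FRET emission ratio; % is scaled to controls: 0 for no effect and ±100 for the full control effect.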 The note with it: ME-180 SIE beta-lactamase reporter, IL-6 stimulated, 5 h; at 17.2 µM (top of the series) unless noted. Put shortly: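 Screening format detects activators and inhibitors alike: ME-180 SIE-bla cells stimulated at 40 pM IL-6 for 5 hrs with compound, then dual-emission beta-lactamase read at 405 nm excitation.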
The target in test [4] is 3',5'-cyclic-AMP phosphodiesterase 4B (Homo sapiens) (UniProt Q07343). Put plainly: qHTS Assay for Inhibitors of PDE-IV (AID 607; active = well fitted activation curve with a large enough effect in the main read-out, with a control signal flat, not every such curve was filed as active; also: % of control where 0% means no effect). The procedure, abridged: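 The readout is membrane depolarisation from a cAMP-sensing CNG channel, detected with a potential dye at ex 535/em 590. Cells were HEK293-derived (endogenous PDE-IV) at 1000 cells/well, titrated up to 22.9 uM final.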

In test [5] the target is Guanine nucleotide-binding protein G(i) subunit alpha-1 (Homo sapiens) (UniProt P63096). As to the kind of experiment: qHTS Assay for Inhibitors of RGS12 GoLoco Motif Activity (Green Fluorophore) (AID 879; active = well fitted curve in the direction sought with a large enough effect; an effect the other way counts as inactive or inconclusive;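 also: 0% = labeled peptide with Gαi1 and full inhibition = labeled peptide alone without protein; negative values mean loss of peptide binding seen as reduced polarization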). Put shortly: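 Fluorescence polarization assay: 50 nM Gαi1 with 10 nM FITC-labeled RGS12 GoLoco peptide in 10 mM Tris pH 7.5, 150 mM NaCl, 0.1 mM GDP, 0.05% NP40, 10 min at room temperature with compound.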
For orientation: qHTS replaces the single test concentration by a dilution series.

Test [6] is described as follows: qHTS Assay for Identification of Small Molecule Agonists for Thrombopoietin (TPO) Signaling Pathway (AID 917; active = well fitted curve in the direction sought with a large enough effect; an effect the other way counts as inactive or inconclusive; also: % is scaled to controls: 0 for no effect and ±100 for the full control effect). The procedure, abridged: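 Murine Ba/F3 cells expressing human TPO receptor and GPIIb-promoter luciferase, IL-3-starved overnight, given compound plus TPO at 26 pM (EC50). After 24 h at 37 C, 5% CO2, luminescence read.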
Test [7] addresses Pyruvate kinase (Leishmania mexicana) (UniProt Q27686). As to the kind of experiment: qHTS Validation Assay for Inhibitors of Leishmania Mexicana Pyruvate Kinase (AID 945; active = well fitted curve in the direction sought with a large enough effect; an effect the other way counts as inactive or inconclusive;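 also: 0% = DMSO only neutral control wells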). The procedure, abridged:
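Compounds are tested as eight-point concentration series. Reactions contain 0.2 nM LmPYK E451W, 0.5 mM PEP, 0.1 mM ADP, 7 mM MgCl2 and 50 mM KCl at pH 7.2, run 1 h at room temperature, then read by PKLight luminescence.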

In test [8] the target is Pyruvate kinase PKM (Homo sapiens) (UniProt P14618). As to the kind of experiment: qHTS Assay for Activators of Human Muscle Pyruvate Kinase (AID 954; active = well fitted curve in the direction sought with a large enough effect, not every such curve was filed as active;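 also: 0% = uninhibited enzyme and -100% = no enzyme or full thiadiazolimine inhibition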). Put shortly: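 Reaction: 0.1 nM purified PKM2 with 0.5 mM phosphoenolpyruvate and 0.1 mM ADP, room temperature, 1 h. Readout: luciferase-based ATP luminescence after stop reagent. Activators judged against a 0.3 nM enzyme column.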

In test [9] the target is Alpha-galactosidase A (Homo sapiens) (UniProt P06280). Put plainly: Counterscreen for Glucocerebrosidase Inhibitors: qHTS Assay for Human alpha-Galactosidase at pH 4.5 (AID 992; active = well fitted curve in the direction sought with a large enough effect; an effect the other way counts as inactive or inconclusive; also: 0% is about no effect). Put shortly: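 Concentration-response curves (0.7 nM to 77 uM final) were modeled with the Hill equation to give AC50. Reactions: 2 nM enzyme, 80 uM fluorogenic alpha-galactoside, pH 4.5 citric acid buffer, 20 min, room temperature.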
In general terms: Counterscreens check selectivity or assay interference.

Test [10] concerns the target alpha-glucosidase (Oryza sativa, rice) (UniProt Q653V4). Put plainly: Counterscreen for Glucocerebrosidase Inhibitors: qHTS Assay for Rice alpha-Glucosidase at pH 5.0 (AID 997; active = well fitted curve in the direction sought with a large enough effect; an effect the other way counts as inactive or inconclusive;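 also: 0% = full activity with enzyme and -100% = basal without enzyme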). The procedure, abridged: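 Rice alpha-glucosidase (4 nM final) with 400 uM 4-methylumbelliferyl-alpha-D-glucopyranoside in citrate buffer pH 5.0, 20 min at room temperature, stopped at pH 10; fluorescence 365/440 nm, compounds 0.7 nM–77 uM, AC50 from Hill fits.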

The target in test [11] is Glucocorticoid receptor (Homo sapiens) (UniProt P04150). As to the kind of experiment: GR-GFP Redistribution (AID 450;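 active = compounds whose dose series gives a full or clear partial fitted curve of increased nuclear translocation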; also: potency is read from the fitted curve at half-maximal effect).
Test [12] can be described thus: qHTS Assay for Identification of Small Molecule Agonists for Hypoxia Response Element Signaling Pathway (AID 914; active = well fitted activation curve with a large enough effect in the signal ratio, with a control signal flat, not every such curve was filed as active; the % refers to the signal ratio; also: % of control where 0% means no effect). As to conditions: ME-180 (cervical carcinoma) HRE-bla reporter, beta-lactamase ratio, CoCl2, 17 h; activation: stronger effect = higher value. Put shortly: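 A beta-lactamase reporter under hypoxia response element control in ME-180 cells served as the system. Compound titrations plus EC50 CoCl2 ran 17 h at 37 degrees Celsius; AC50 values were fitted from %Activity.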

Sequence of Glucocorticoid receptor (Homo sapiens) (P04150 whole entry, looked up): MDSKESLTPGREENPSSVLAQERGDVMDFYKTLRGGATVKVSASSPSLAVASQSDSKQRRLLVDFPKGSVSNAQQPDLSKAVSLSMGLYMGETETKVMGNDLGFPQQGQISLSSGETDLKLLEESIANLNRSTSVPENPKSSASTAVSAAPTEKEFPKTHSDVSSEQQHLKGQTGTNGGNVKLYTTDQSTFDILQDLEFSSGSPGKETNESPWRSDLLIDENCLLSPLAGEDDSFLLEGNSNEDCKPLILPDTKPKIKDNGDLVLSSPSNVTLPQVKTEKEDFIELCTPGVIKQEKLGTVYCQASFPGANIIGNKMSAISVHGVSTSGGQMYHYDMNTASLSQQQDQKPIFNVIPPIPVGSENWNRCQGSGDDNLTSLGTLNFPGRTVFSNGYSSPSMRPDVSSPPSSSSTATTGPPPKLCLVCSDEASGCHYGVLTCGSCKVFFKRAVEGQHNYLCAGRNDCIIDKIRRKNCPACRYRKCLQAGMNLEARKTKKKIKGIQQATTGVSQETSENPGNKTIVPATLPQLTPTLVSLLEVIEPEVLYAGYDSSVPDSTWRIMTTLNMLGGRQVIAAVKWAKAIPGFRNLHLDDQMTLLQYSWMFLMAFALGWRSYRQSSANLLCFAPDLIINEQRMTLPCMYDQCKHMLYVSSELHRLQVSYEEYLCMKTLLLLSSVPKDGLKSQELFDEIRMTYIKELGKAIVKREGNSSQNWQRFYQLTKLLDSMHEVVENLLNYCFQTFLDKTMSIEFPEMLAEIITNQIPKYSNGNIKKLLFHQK
Sequence of 3',5'-cyclic-AMP phosphodiesterase 4B (Homo sapiens) (Q07343 whole entry, looked up): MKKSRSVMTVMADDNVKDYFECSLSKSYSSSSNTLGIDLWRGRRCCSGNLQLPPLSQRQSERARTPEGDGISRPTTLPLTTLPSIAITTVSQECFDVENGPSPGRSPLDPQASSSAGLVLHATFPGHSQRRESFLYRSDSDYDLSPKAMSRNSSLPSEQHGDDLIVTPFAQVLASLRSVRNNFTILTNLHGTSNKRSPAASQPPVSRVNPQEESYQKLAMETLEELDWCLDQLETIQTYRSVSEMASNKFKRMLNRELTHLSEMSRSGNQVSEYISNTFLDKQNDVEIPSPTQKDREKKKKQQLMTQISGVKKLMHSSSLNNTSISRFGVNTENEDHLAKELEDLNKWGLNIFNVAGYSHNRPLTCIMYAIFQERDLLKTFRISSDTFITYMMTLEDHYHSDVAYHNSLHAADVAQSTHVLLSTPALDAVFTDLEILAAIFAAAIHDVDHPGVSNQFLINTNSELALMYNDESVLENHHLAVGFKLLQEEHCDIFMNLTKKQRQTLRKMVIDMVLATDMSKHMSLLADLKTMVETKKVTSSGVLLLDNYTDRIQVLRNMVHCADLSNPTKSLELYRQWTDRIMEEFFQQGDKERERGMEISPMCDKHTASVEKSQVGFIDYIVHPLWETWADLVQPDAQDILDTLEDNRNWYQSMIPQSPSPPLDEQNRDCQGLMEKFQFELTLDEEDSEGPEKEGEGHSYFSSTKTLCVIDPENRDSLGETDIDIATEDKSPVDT
Sequence of Pyruvate kinase (Leishmania mexicana) (Q27686 2-499 E452W): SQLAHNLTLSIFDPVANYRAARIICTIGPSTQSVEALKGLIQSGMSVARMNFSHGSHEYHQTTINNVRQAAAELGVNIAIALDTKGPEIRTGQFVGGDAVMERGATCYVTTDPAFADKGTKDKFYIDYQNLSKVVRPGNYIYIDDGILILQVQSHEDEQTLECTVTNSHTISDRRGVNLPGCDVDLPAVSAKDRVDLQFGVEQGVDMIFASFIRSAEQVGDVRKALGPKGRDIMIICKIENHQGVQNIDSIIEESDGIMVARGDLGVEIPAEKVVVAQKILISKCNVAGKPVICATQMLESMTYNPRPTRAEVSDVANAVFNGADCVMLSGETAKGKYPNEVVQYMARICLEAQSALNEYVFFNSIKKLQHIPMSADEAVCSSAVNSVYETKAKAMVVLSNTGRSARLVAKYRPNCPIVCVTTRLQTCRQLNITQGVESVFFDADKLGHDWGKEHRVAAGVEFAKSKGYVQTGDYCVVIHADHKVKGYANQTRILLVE
Sequence of Pyruvate kinase PKM (Homo sapiens) (P14618 whole entry, looked up): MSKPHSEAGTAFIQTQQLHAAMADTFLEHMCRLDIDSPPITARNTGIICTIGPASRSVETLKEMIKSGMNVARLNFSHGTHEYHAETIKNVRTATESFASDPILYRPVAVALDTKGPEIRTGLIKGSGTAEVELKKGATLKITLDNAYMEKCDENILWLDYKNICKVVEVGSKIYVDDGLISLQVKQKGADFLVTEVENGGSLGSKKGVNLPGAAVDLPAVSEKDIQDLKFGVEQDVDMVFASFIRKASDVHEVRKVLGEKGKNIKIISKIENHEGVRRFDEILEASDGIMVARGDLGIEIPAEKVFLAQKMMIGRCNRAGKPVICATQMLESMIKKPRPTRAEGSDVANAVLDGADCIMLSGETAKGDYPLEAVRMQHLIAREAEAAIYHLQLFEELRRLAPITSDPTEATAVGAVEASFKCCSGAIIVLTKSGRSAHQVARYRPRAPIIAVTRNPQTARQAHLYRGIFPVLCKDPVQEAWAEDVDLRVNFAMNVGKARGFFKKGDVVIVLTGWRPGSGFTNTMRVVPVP
Sequence of Alpha-galactosidase A (Homo sapiens) (P06280 whole entry, looked up): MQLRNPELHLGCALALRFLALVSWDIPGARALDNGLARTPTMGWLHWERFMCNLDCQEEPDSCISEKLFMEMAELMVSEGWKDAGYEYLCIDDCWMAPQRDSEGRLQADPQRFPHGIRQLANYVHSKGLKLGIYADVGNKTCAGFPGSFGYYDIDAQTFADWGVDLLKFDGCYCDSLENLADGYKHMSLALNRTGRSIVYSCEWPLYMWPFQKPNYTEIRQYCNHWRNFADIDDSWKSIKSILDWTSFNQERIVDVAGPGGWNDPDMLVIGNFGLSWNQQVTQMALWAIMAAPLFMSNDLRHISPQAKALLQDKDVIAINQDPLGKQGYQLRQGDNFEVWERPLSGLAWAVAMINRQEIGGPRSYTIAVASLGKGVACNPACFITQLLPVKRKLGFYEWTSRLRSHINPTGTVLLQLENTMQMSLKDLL
Sequence of Guanine nucleotide-binding protein G(i) subunit alpha-1 (Homo sapiens) (P63096 whole entry, looked up): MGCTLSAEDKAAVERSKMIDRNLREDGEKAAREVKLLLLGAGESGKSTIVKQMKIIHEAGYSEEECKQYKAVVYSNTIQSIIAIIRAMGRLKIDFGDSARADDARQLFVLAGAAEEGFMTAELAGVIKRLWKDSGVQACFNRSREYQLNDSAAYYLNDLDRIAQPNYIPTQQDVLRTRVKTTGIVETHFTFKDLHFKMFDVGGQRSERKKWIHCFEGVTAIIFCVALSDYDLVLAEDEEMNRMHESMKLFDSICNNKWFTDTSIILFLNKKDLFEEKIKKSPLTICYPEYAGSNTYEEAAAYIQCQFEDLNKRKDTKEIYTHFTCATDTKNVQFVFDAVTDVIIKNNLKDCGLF

Regarding `c1ccc2c(c1)CCC[C@H]2C1=NCCN1`, the activity change, negative = inhibition was 4.49% [at 38 µM] in [1] and -2.65% [at 38 µM] in [2]. The activity, negative = inhibition in test [3] was 7.24% [at 38 µM]. The Potency entry in [4], in test [6] and in [7] was “inactive” in each case. For the same compound, the result in [5], in [8], in [9] and in test [10] was inactive.

Regarding `O=C(NO)c1ccccc1O`, the activity change, negative = inhibition in [1] was -4.21%; in test [2], -9.27%. Further, the Potency in test [11] was above 20.6 µM.

Regarding `O=C(C1CCCCC1)N1CCCn2c1nc1ccccc12`, the activity change, negative = inhibition is 8.92% in [1] and -19.9% in test [2]. In [3], the activity, negative = inhibition is 4.38%. In addition, the Potency in [11] is above 20.6 µM. Further, the activation in test [12] is 6.44%.

Regarding `COc1ccc(N(CN2C(=O)C3C4C=CC(C4)C3C2=O)C(=O)c2ccco2)cc1` (stereo not given), the activity change, negative = inhibition was -8.5% in test [1] and 12.6% in [2]. In addition, the Potency in [11] is above 20.6 µM.

Consider `COC(=O)/C(=C1/Oc2cc(C)oc(=O)c2S1)C(F)(F)F`, for which the activity change, negative = inhibition in [1] is 7.82%; in test [2] it was -131% (active). Also, the Potency in test [11] was above 20.6 µM.

In the case of `CCCOc1ccc(Cn2c(O)cc(=O)[nH]c2=O)cc1`, the activity change, negative = inhibition was -5.5% in test [1] and 7.39% in [2]. In addition, the activity, negative = inhibition in [3] is -0.906%. Further, the Potency in test [11] was above 20.6 µM. In test [12], the activation is 16.1%.

For the compound `Cn1c(=O)c2c(nc(Oc3ccc4c(c3)OCO4)n2Cc2ccc(F)cc2)n(C)c1=O`, the activity change, negative = inhibition in test [1] is 28.8%; in test [2], 2.74%. For the same compound, the activity, negative = inhibition in test [3] was 6.83%. The Potency in test [11] is above 20.6 µM. Also, the activation in test [12] was -23.2%.

For the compound `CCN(CC)CCCN1C(=O)C(O)=C(C(=O)c2ccc(C)o2)C1c1ccc(C)o1` (stereo not given), the activity change, negative = inhibition in test [1] is 5.4%; in test [2], -12.9%. The Potency in [11] was above 20.6 µM.

Consider `O=C(NCCN1CCCCC1)c1ccc(=O)oc1`, for which the activity change, negative = inhibition in [1] is 13.4%; in test [2] it was 6.11%. For the same compound, the Potency in test [11] is above 20.6 µM.

In the case of `CCN1CCCC1Cn1cnc2c([nH]c3ccc(C)cc32)c1=O` (stereo not given), the results for the activity change, negative = inhibition in [1] and in test [2] were -6.04% and 8.74%, respectively. The activity, negative = inhibition in [3] was 3.87%. For the same compound, in test [11], the Potency was above 20.6 µM. The activation in test [12] was 9.56%.

As for `CC1(C)Cc2nc(NCCN3CCOCC3)c(C#N)cc2CO1`, the activity change, negative = inhibition is 7.57% in test [1] and 7.63% in test [2]. In addition, the activity, negative = inhibition in test [3] was 11%. In addition, the Potency in test [11] was above 20.6 µM. Moreover, the activation in [12] was 3.3%.

In the case of `CCCOC(=O)CSC1=C(C#N)C(c2ccc3c(c2)OCO3)CC(=O)N1` (stereo not given), the activity change, negative = inhibition in test [1] is -0.809%; in test [2], 11.1%. Moreover, the activity, negative = inhibition in test [3] was 1.94%. In addition, in [11], the Potency was above 20.6 µM. Further, the activation in test [12] is -15.4%.

Regarding `CCOC(=O)CSC1=C(C#N)C(=O)NC(c2ccc(OC)c(OC)c2)S1` (stereo not given), the activity change, negative = inhibition was -12.5% in [1] and -123% (active) in [2]. The Potency in [11] was above 20.6 µM.

In the case of `COC(=O)c1[nH]c(C)c(/C(O)=C2\C(=O)C(=O)N(CCN3CCOCC3)C2c2ccccc2OC)c1C` (stereo not given), the results for the activity change, negative = inhibition in test [1] and in test [2] were 3.47% and 17.3%, respectively. Also, the activity, negative = inhibition in test [3] was -6.01%. The Potency in [11] is above 20.6 µM. In addition, the activation in test [12] is 0.0679%.

As to `COc1cc2nc(-c3ccccc3)nc(N3CCCC3)c2cc1OC`, the figures for the activity change, negative = inhibition in [1] and in test [2] were 24.5% and -11.3%, respectively. Besides, the Potency in test [11] is above 20.6 µM.

On to `CN(C=C1C(=O)CC(C)(C)CC1=O)CCN1CCNCC1`, for which the results for the activity change, negative = inhibition in test [1] and in test [2] were 19.5% and -19.2%, respectively. Also, in test [3], the activity, negative = inhibition was 4.61%. In test [11], the Potency is above 20.6 µM. Moreover, in test [12], the activation was -4.98%.

Regarding `Cn1cc(Br)cc2nc(C(F)(F)F)nc1-2`, the activity change, negative = inhibition in test [1] is -3.15%; in test [2] it was -3.67%. For the same compound, the activity, negative = inhibition in test [3] was 3.32%. Also, the Potency in test [11] is above 20.6 µM. Besides, the activation in [12] is 2.94%.

Regarding `Cc1ccc(-c2n[nH]c(=O)c3ccccc23)cc1S(=O)(=O)NCCN1CCOCC1`, the activity change, negative = inhibition in test [1] was 1.31%; in test [2], -9.43%. The activity, negative = inhibition in test [3] was 1.81%. In addition, the Potency in [11] is above 20.6 µM. Besides, in test [12], the activation is -17.3%.

`CC(C)C1Cc2c(C#N)c(N)n(C)c(=S)c2CO1` (stereo not given): the activity change, negative = inhibition was -4.25% in [1] and -23.6% in test [2]. The activity, negative = inhibition in [3] is 4.22%. The Potency in test [11] was above 20.6 µM. For the same compound, the activation in test [12] was -0.94%.

For `Cn1c(=O)cc(NCc2ccccc2)[nH]c1=O`, the activity change, negative = inhibition in test [1] is 15%; in test [2], -6.77%. The Potency in [11] was above 20.6 µM.

Take `CC(=O)Oc1oc(-c2ccccc2)nc1/C=N/c1ccccn1`: the activity change, negative = inhibition in [1] was -71.1%; in [2], -130% (active). Besides, in test [11], the Potency was above 20.6 µM.

On to `N/C(CCN1CCOCC1)=N/O`, for which the results for the activity change, negative = inhibition in test [1] and in [2] were 18.7% and 2.54%, respectively. For the same compound, the Potency in test [11] is above 20.6 µM.
